Assay results from PubChem BioAssay AID504840 (Johns Hopkins Ion Channel Center, 2011).
Among all 1,500 compounds or so, about 890 (59%) were called active.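 How the source made its calls: active means inhibition of the choline-evoked signal at any tested dose together with a fitted dose-response curve; inactive means no inhibition at any dose or no curve.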 So high a share suggests a set chosen from earlier hits. The list is a sample of the results. Results with a measured potency or affinity are listed apart.

Biological target: High affinity choline transporter 1 (Homo sapiens) (UniProt Q9GZV3)
Sequence (Q9GZV3 whole entry, looked up): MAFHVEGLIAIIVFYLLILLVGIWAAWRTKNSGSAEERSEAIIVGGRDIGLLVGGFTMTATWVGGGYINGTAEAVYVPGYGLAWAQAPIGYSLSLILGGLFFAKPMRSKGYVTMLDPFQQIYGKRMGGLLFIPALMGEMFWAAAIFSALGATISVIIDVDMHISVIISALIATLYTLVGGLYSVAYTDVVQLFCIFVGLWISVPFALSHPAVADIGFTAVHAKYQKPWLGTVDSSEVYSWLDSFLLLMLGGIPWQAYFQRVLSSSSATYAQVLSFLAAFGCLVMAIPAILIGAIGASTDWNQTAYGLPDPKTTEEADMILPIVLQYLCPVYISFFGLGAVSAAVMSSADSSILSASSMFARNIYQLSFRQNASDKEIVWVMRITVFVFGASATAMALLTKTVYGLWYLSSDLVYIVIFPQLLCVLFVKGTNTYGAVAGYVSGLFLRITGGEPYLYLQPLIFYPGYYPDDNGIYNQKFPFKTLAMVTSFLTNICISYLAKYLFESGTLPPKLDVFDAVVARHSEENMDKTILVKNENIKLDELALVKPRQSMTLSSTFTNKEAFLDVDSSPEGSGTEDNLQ
Experiment: CHT inhibitors, dose response, cell-based, 5-point CRC, membrane potential dye (AID 504840);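 further: 0% = buffer-only response and 100% = EC90 choline response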
Conditions: HEK293-CHT, choline-induced depolarization, CHT with LV-to-AA double alanine mutation; series mostly up to 37 µM; inhibition: at the top concentration

inhibition, inactive:
Cc1ccc(Cl)cc1N1CCN(C(=O)Cc2c(C(=O)O)[nH]c3ccc(Cl)cc23)CC1 49.7%
CCC(=O)Nc1cc(Cl)ccc1N1CCN(C(=O)CC)CC1 26.7%
O=C(CCC(=O)N1CCN(c2ccccc2F)CC1)N1CCN(c2ccc(F)cc2)CC1 19.3%
NC(N)=N/N=C/c1ccc(Cl)c(Cl)c1 56.4%
O=C1OCCC1Sc1nc(-c2ccccc2)cs1 (stereo not drawn) 55.7%
Cc1csc(C(C#N)C(=O)c2cc3ccccc3o2)n1 (stereo not drawn) 24.7%
CC(C)n1c(=S)[nH]c2cc(C(F)(F)F)ccc21 44.1%
Cc1noc(NC(=O)c2c(-c3c(Cl)cccc3Cl)noc2C)c1[N+](=O)[O-] 39.3%
CCCCNS(=O)(=O)c1ccc(NC(=O)c2c(-c3ccccc3Cl)noc2C)cc1 29.5%
Cc1cc(C)cc(OCC(O)CN2CCC(CN3C(=O)c4cccc5cccc(c45)C3=O)CC2)c1 (stereo not drawn) 36.8%
OCC1OC(n2cnc3c(NC4CCCCC4)ncnc32)C(O)C1O (stereo not drawn) 46.6%
CC(=O)c1ccc(Nc2nc(NCCO)nc(OC(C(F)(F)F)C(F)(F)F)n2)cc1 23.8%
CC1CCN(CCCNC(=O)CN2C(=O)CSc3ccc(S(=O)(=O)N4CCCCC4)cc32)CC1 53.7%
CCCCN(C)CCNC(=O)CN1C(=O)CSc2ccc(S(=O)(=O)N3CCCC3)cc21 52.2%
Cc1ccc(-c2csc3ncnc(-n4cnc5ccccc54)c23)cc1 85%
Cc1ccc(-c2csc3ncnc(N4CCN(C)CC4)c23)cc1C 53.4%
Cc1ccc(-c2csc3ncnc(-n4nnc5ccccc54)c23)cc1 57.5%
O=C(O)CCN1C(=O)CC(N2C(=O)/C(=C/c3ccc(Cl)cc3)SC2=S)C1=O (stereo not drawn) 49.9%
COc1ccc(-c2csc3ncnc(NCCCO)c23)cc1 52.9%
CCCNC(=O)N1CCCC(C(=O)c2cccc(Cl)c2)C1 (stereo not drawn) 6.87%
CCOC(=O)Cc1csc(N/C(=N/S(=O)(=O)c2ccc(F)cc2F)c2ccccc2)n1 11%
Cc1cc(O)ccc1NS(=O)(=O)c1ccc2c3c(cccc13)C(=O)N2 38.9%
CC1Cc2ccccc2N1C(=O)COC(=O)c1ccc(O)cc1 (stereo not drawn) 24.7%
CC[C@H](CO)Nc1nc(Nc2cccc(Cl)c2)c2ncn(C(C)C)c2n1 33.4%
COc1cc2c(cc1OC)/C(=C/C(=O)c1ccccc1F)NCC2 49.9%
CCCCCn1c(=O)c(F)cn(Cc2ccc(OC)c([N+](=O)[O-])c2)c1=O 58.7%
Cn1c(-c2ccccc2)cnc1SCc1nc2ccccc2c(=O)[nH]1 30.3%
N#Cc1ccccc1COC(=O)c1cccnc1N 41.7%
CC1=C(C(=O)NC(C)C)C2(CCC(C)CC2)OC1=O (stereo not drawn) -0.294%
O=C1/C(=C/c2ccc(F)cc2)SC(=S)N1NS(=O)(=O)c1ccccc1 40.3%
COc1ccc(/C=C2/SC(=S)N(NS(=O)(=O)c3ccccc3)C2=O)cc1 41.8%
CCOc1ccc(/C=C2\SC(=S)N(NS(=O)(=O)c3ccc(C)cc3)C2=O)cc1OC 72.1%
COc1cc(C=O)ccc1OCCOCCOc1ccccc1Cl 22.1%
